# From PubChem BioAssay (Tox21)
# Values without a mark were called inactive. Inconclusive results are not listed. A call without a number means that no potency is given here. Active and inactive are the calls of the source. Unless noted, calls come from the whole dose curve.
# Key:
# [1] = biological target: Gonadotropin-releasing hormone receptor (Homo sapiens) (UniProt P30968); test: Human gonadotropin-releasing hormone receptor (GnRHR) small molecule agonists, calcium flux assay in GnRHR-HEK293 cells (AID 1920063); note: nearly all actives have a fitted effect of over 35% in size; note: potency is the fitted concentration of half-maximal effect
# Chain of Gonadotropin-releasing hormone receptor (Homo sapiens) (P30968 whole entry, looked up): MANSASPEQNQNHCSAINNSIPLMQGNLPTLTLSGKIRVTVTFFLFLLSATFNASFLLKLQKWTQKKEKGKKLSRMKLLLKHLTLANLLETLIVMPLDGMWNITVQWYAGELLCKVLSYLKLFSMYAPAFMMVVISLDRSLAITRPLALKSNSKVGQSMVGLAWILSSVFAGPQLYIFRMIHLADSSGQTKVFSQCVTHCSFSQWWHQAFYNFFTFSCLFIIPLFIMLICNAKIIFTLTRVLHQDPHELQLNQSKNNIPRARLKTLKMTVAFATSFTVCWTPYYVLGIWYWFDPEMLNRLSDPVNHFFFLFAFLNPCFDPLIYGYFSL
# Method in brief: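 Calcium flux, agonist mode, human GnRHR stably integrated in HEK293; dye 1 h at 37 C before compound; Ex/Em=480/540 kinetic read, 3 min; 15 concentrations, triplicate.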
# [2] = biological target: KiSS-1 receptor (Homo sapiens) (UniProt Q969F8); test: Human kisspeptin (KISS1R) small molecule agonists, calcium flux assay in KISS1R-HEK293 cells (AID 1920064; active = well fitted activation curve with a large enough effect in the repeat runs)
# Chain of KiSS-1 receptor (Homo sapiens) (Q969F8 whole entry, looked up): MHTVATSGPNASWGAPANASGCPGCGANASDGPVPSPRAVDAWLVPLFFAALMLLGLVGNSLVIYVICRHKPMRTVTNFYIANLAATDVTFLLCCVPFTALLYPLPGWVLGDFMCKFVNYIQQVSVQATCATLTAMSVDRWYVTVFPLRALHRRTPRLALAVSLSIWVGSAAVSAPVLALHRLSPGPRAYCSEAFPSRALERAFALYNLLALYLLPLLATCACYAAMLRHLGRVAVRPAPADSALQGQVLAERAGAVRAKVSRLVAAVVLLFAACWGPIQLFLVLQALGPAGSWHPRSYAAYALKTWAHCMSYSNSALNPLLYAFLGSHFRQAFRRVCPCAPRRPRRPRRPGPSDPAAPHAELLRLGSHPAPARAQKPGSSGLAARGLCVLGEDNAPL
# Method in brief: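 Triplicate 15-concentration series were applied to dye-loaded human KISS1R HEK293 cells, and agonist-evoked calcium fluorescence was captured for 3 min.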
# [3] = G protein-coupled receptor (GPCR) small molecule agonists, calcium flux assay: HEK293 wild type cell line counter screen (AID 1920065)
# Method in brief: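 Non-specific calcium responders were flagged by adding DMSO-dissolved compounds to dye-loaded cells and reading 480/540 nm fluorescence each second for 3 min; ATP served as positive control.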
# [4] = p53 small molecule agonists, cell-based qHTS assay with human liver microsomes (AID 1963577)
# Method in brief: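 Fluorescence of the beta-lactamase reporter in p53RE-bla cells, detected with LiveBLAzer substrate (2 h, room temperature, dark), served as the read-out after 16 h compound exposure at 37 C with human liver microsomes and NADPH, each 0.5 mg/mL final.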
# [5] = p53 small molecule agonists, cell-based qHTS assay with rat liver microsomes (AID 1963578)
# Method in brief: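 Cells carrying a p53 response element–beta-lactamase reporter were plated and rested 5 h, then dosed with compound in DMSO plus rat liver microsomes and NADPH, each at 0.5 mg/mL final. After 16 h at 37 C, LiveBLAzer substrate was added for 2 h.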
# [6] = p53 small molecule agonists, cell-based qHTS assay with human liver microsomes: qHTS cell viability counter screen (AID 1963579); note: nearly all actives have a fitted effect of over 45% in size
# Method in brief: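 Cytotoxicity counter screen: p53RE-bla, 4,000 cells/well; 5 h settle, 37 C/5% CO2; cpd + HLM 0.5 mg/mL + NADPH 0.5 mg/mL (final); 16 h, 37 C; CellTiter-Glo, 30 min RT, luminescence.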
# [7] = p53 small molecule agonists, cell-based qHTS assay with rat liver microsomes: qHTS cell viability counter screen (AID 1963580); note: nearly all actives have a fitted effect of over 45% in size
# Method in brief: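 Cytotoxicity counter screen: intracellular ATP read by CellTiter-Glo luminescence in the p53 reporter wells. HCT-116 p53RE-bla cells were treated for 16 h at 37 C alongside rat liver microsomes and NADPH, each 0.5 mg/mL final.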
# [8] = p53 small molecule agonists, cell-based qHTS assay: qHTS cell viability counter screen (AID 1963581); note: nearly all actives have a fitted effect of over 45% in size
# Method in brief: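 Multiplexed with the reporter read, a CellTiter-Glo step (30 min, room temperature) gauges ATP-based viability of HCT-116 p53RE-bla cells after 16 h compound incubation at 37 C.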
# [9] = p53 small molecule agonists, cell-based qHTS assay (AID 1963582; active = well fitted activation curve with a large enough effect in the signal ratio in the repeat runs, not every such curve was filed as active; the % refers to the signal ratio)
# Method in brief: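 Beta-lactamase reporter cells (p53RE-bla) treated with compounds for 16 h at 37 C; FRET substrate, 2 h, room temperature; fluorescence intensity.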
# [10] = cAMP Responsive Elements (CRE) small molecule agonists, cell-based qHTS assay (AID 1963590)
# Method in brief: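 Quantitative HTS for CRE agonists: HEK 293T CRE-bla cells, overnight plating, 3 h compound incubation at 37 C/5% CO2, then 2 h room-temperature LiveBLAzer B/G FRET substrate loading.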
# [11] = biological target: Beta-2 adrenergic receptor (Homo sapiens) (UniProt P07550); test: Adrenergic beta2 receptor (ADRB2) small molecule antagonists, cell-based qHTS assay (AID 1963592); note: series mostly up to about 92 µM; nearly all actives have a fitted effect of over 50% in size
# Chain of Beta-2 adrenergic receptor (Homo sapiens) (P07550 whole entry, looked up): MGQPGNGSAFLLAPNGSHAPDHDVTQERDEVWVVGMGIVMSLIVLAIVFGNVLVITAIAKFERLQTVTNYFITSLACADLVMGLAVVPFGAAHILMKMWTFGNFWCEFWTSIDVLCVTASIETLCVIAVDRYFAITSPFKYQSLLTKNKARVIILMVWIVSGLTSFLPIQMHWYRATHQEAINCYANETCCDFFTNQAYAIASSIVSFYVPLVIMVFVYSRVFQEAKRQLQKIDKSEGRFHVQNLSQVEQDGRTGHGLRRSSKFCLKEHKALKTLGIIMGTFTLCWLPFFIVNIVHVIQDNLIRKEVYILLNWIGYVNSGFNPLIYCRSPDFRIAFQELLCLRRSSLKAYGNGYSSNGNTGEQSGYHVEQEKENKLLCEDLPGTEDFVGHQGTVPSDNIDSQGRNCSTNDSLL
# Method in brief: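 Assay format: CHO-ADRB2 cells, 18-20hr seeding at 37C/5% CO2, then compound plus 1nM isoproterenol agonist mix for 0.5hr RT. Homogeneous time-resolved fluorescence cAMP detection after 1hr, expressed as 665/615 nm ratio.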
# [12] = biological target: D(2) dopamine receptor (Homo sapiens) (UniProt P14416); test: Dopamine D2 receptor (DRD2) small molecule agonists, cell-based qHTS assay (AID 1963594); note: nearly all actives have a fitted effect of over 35% in size
# Chain of D(2) dopamine receptor (Homo sapiens) (P14416 whole entry, looked up): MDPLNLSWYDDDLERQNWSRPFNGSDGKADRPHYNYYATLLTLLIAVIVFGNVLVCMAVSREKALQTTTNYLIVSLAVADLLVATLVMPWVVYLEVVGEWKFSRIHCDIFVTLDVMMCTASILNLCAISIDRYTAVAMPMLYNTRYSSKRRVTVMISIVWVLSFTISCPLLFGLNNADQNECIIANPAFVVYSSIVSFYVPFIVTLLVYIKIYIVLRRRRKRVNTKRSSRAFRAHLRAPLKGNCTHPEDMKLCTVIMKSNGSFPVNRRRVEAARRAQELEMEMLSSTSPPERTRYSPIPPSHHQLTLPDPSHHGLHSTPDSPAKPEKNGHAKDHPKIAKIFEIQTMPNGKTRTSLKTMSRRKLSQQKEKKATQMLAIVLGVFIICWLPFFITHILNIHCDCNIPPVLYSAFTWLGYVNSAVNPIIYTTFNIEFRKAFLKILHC
# Method in brief: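 cAMP accumulation in DRD2-HEK293 cells measured by HTRF after 1 h detection; compounds added 10 min before NKH477 (200nM […]) forskolin-analogue stimulation, 30 min at room temperature, with Ro20-1724 present at 0.1 mM final.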
# [13] = biological target: D(2) dopamine receptor (Homo sapiens) (UniProt P14416); test: Dopamine D2 receptor (DRD2) small molecule antagonists, cell-based qHTS assay (AID 1963595; active = well fitted inhibition curve with a large enough effect in the signal ratio in the repeat runs, with a control signal flat; the % refers to the signal ratio; note: potency is the fitted concentration of half-maximal effect)
# Method in brief: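 In this cell-based antagonist screen, compounds act for 10 min at room temperature before a 30 min challenge with 12 nM quinpirole and 200 nM NKH477. cAMP is quantified by HTRF competition in DRD2-HEK293 cells containing 0.1 mM Ro20-1724.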
# [14] = biological target: 5-hydroxytryptamine receptor 2A (Homo sapiens) (UniProt P28223); test: 5-hydroxytryptamine receptor 2A (HTR2A) small molecule antagonists, cell-based qHTS assay (AID 1963586); note: nearly all actives have a fitted effect of over 45% in size; note: potency is the fitted concentration of half-maximal effect
# Chain of 5-hydroxytryptamine receptor 2A (Homo sapiens) (P28223 whole entry, looked up): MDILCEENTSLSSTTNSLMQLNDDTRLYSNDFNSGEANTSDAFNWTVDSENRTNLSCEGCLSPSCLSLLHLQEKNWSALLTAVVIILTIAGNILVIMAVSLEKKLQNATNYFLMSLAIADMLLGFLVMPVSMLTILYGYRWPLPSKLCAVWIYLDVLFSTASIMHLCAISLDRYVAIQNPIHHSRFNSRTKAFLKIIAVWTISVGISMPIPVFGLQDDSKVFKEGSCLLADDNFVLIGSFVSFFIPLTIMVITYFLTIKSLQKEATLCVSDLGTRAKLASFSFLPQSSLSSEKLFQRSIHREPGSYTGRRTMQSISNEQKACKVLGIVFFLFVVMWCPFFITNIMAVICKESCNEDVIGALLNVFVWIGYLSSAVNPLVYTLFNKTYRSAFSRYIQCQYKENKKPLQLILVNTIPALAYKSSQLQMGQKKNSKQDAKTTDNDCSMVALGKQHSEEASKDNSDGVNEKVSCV
# Method in brief: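 CHO cells stably expressing human HTR2A were plated for 18 h at 37 C, then loaded with calcium dye for 1 h. Compounds were preincubated 5 min at room temperature before DOI (4 nM solution) was added. Kinetic fluorescence was read for 3 min.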
# [15] = biological target: 5-hydroxytryptamine receptor 2A (Homo sapiens) (UniProt P28223); test: 5-hydroxytryptamine receptor 2A (HTR2A) small molecule agonists, cell-based qHTS assay (AID 1963587); note: nearly all actives have a fitted effect of over 30% in size; note: potency is the fitted concentration of half-maximal effect
# Method in brief: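 Kinetic calcium-flux fluorescence (2 min, 1 sec intervals) after compound addition in agonist mode. HTR2A-CHO cells were cultured 18 h, then dye-loaded 1 h at 37 C.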
# [16] = biological target: Muscarinic acetylcholine receptor M1 (Homo sapiens) (UniProt P11229); test: Cholinergic receptor muscarinic 1 (CHRM1) small molecule antagonists, cell-based qHTS assay (AID 1963588); note: nearly all actives have a fitted effect of over 40% in size; note: potency is the fitted concentration of half-maximal effect
# Chain of Muscarinic acetylcholine receptor M1 (Homo sapiens) (P11229 whole entry, looked up): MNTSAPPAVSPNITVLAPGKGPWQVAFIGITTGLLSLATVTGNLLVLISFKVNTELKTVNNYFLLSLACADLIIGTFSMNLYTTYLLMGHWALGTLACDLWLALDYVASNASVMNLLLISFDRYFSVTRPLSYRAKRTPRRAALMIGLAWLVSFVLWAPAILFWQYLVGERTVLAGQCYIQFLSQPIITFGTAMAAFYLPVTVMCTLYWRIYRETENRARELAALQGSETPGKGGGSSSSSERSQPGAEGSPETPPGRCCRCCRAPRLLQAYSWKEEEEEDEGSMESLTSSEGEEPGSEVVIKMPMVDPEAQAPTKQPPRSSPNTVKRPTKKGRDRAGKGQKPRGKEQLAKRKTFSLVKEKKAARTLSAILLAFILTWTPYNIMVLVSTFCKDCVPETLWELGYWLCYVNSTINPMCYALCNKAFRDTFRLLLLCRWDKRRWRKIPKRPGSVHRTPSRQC
# Method in brief: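 Compounds were tested at 15 concentrations in three independent runs. Dye-loaded CHRM1-CHO cells were exposed 5 min at room temperature before stimulation by acetylcholine added at 50nM. Intracellular calcium was read kinetically on FDSS for 3 min.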
# [17] = biological target: Muscarinic acetylcholine receptor M1 (Homo sapiens) (UniProt P11229); test: Cholinergic receptor muscarinic 1 (CHRM1) small molecule agonists, cell-based qHTS assay (AID 1963589); note: nearly all actives have a fitted effect of over 35% in size
# Method in brief: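 qHTS, 15-point titration, 3 independent runs: compounds pin-transferred onto dye-loaded CHRM1-CHO cells (human M1), calcium fluorescence followed every second to detect agonism.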
# [18] = cAMP Responsive Elements (CRE) small molecule antagonists, cell-based qHTS assay (AID 1963591; active = well fitted inhibition curve with a large enough effect in the signal ratio in the repeat runs, not every such curve was filed as active; the % refers to the signal ratio)
# Method in brief: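 Fluorescence intensity from cleaved LiveBLAzer B/G substrate (2 h, room temperature) quantified CRE-bla activity in HEK 293T cells exposed 3 h to compound with 0.25 uM final NKH477.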
# [19] = biological target: Beta-2 adrenergic receptor (Homo sapiens) (UniProt P07550); test: Adrenergic beta2 receptor (ADRB2) small molecule agonists, cell-based qHTS assay (AID 1963593);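 note: CHO cells stably overexpressing human ADRB2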
# Method in brief: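 CHO cells stably over-expressing ADRB2 were plated overnight at 37C, then dosed with compounds plus a stimulation mix containing 100uM IBMX and 25uM Ro-20-1724 for 0.5hr at room temperature. cAMP was measured by HTRF competition, 1hr.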
smiles,measurement,setting,value
CC(=O)[C@H]1[C@H](C#N)C[C@H]2[C@@H]3CC=C4C[C@@H](O)CC[C@]4(C)[C@H]3CC[C@@]21C,Potency,[1],inactive
same,Potency,[2],inactive
same,Potency,[3],inactive
same,Potency,[4],inactive
same,Potency,[5],inactive
same,Potency,[6],inactive
same,Potency,[7],inactive
same,Potency,[8],inactive
same,Potency,[9],inactive
same,Potency,[10],inactive
same,Potency,[11],inactive
same,Potency,[12],inactive
same,Potency,[13],inactive
CC(C)(C)c1ccc(OC(=O)c2ccccc2O)cc1,Potency,[1],inactive
same,Potency,[2],inactive
same,Potency,[3],inactive
same,Potency,[4],inactive
same,Potency,[5],inactive
same,Potency,[6],inactive
same,Potency,[7],inactive
same,Potency,[8],inactive
same,Potency,[9],inactive
same,Potency,[14],inactive
same,Potency,[15],inactive
same,Potency,[16],inactive
same,Potency,[17],inactive
same,Potency,[18],inactive
same,Potency,[11],inactive
same,Potency,[12],inactive
same,Potency,[13],inactive
Cc1cc(C)c(C)c(C)c1,Potency,[1],inactive
same,Potency,[2],inactive
same,Potency,[3],inactive
same,Potency,[4],inactive
same,Potency,[6],inactive
same,Potency,[7],inactive
same,Potency,[8],inactive
same,Potency,[9],inactive
same,Potency,[14],inactive
same,Potency,[15],inactive
same,Potency,[16],inactive
same,Potency,[17],inactive
same,Potency,[10],inactive
same,Potency,[18],inactive
same,Potency,[11],inactive
same,Potency,[12],inactive
same,Potency,[13],inactive
CCCCCCCCCc1ccc(OCCOCCO)cc1,Potency,[1],13 µM (active)
same,Potency,[2],inactive
same,Potency,[3],inactive
same,Potency,[4],inactive
same,Potency,[5],inactive
same,Potency,[6],inactive
same,Potency,[7],inactive
same,Potency,[8],inactive
same,Potency,[14],5.58 µM (active)
same,Potency,[15],20.5 µM (active)
same,Potency,[17],inactive
same,Potency,[11],inactive
same,Potency,[19],inactive
same,Potency,[12],inactive
same,Potency,[13],25.6 µM (active)
CC(C)=CCC[C@](C)(O)[C@@H]1CC=C(C)CC1,Potency,[1],inactive
same,Potency,[2],inactive
same,Potency,[3],inactive
same,Potency,[4],inactive
same,Potency,[5],inactive
same,Potency,[6],inactive
same,Potency,[7],inactive
same,Potency,[9],inactive
same,Potency,[14],inactive
same,Potency,[16],inactive
same,Potency,[17],inactive
same,Potency,[10],inactive
same,Potency,[11],inactive
same,Potency,[19],inactive
same,Potency,[12],inactive
same,Potency,[13],inactive
CN1CCN(CCCN2c3ccccc3Sc3ccc(S(=O)(=O)N(C)C)cc32)CC1,Potency,[1],inactive
same,Potency,[2],inactive
same,Potency,[3],inactive
same,Potency,[4],inactive
same,Potency,[5],inactive
same,Potency,[6],inactive
same,Potency,[7],inactive
same,Potency,[8],inactive
same,Potency,[9],inactive
same,Potency,[15],inactive
same,Potency,[16],5.16 µM (active)
same,Potency,[17],inactive
same,Potency,[12],inactive
same,Potency,[13],0.0473 µM (active)
O=C(O)CN(CCN(CC(=O)O)CC(=O)O)CC(=O)O,activity change,[1],"0.111% [at 2.04 µM, hits give high values]"
same,activation,[2],-1.01% [at 2.72 µM]
same,activation,[3],0.597% [at 2.04 µM]
same,activation,[4],-9.46% [at 2.33 µM]
same,activation,[5],-7.74% [at 2.33 µM]
same,"activity change, negative = cytotoxicity",[6],-15.2% [at 2.33 µM]
same,"activity change, negative = cytotoxicity",[8],1.99% [at 2.33 µM]
same,activation,[9],-4.53% [at 2.33 µM]
same,"activity, negative = inhibition",[14],-0.852% [at 2.12 µM]
same,activation,[15],-0.659% [at 2.65 µM]
same,"activity, negative = inhibition",[16],37.7% [at 2.17 µM]
same,activation,[17],-0.34% [at 2.72 µM]
same,activation,[10],0.14% [at 3.27 µM]
same,"activity change, negative = inhibition",[18],1.65% [at 3.27 µM]
same,"activity change, negative = inhibition",[11],4.71% [at 3.27 µM]
same,activation,[19],11.4% [at 3.27 µM]
same,activation,[12],2.74% [at 3.27 µM]
same,"activity change, negative = inhibition",[13],8.25% [at 3.28 µM]
